In the library only some 2.4% were active in any assay of this set; here they are far more common.
Rango release inh: inhibition of RanGTP-driven Rango-importin beta dissociation | O95149+P62826 | Biochemical FRET Rango-importin beta, RanGTP-induced dissociation | Potency, µM (top dose mostly 46.1 µM), without a hit: top-dose activity change, negative = inhibition | hit rate 0.071% among 340,000; calls by dose curve; further: % of control where 0% means no effect; nearly all actives have a fitted effect of over 45% in size
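Recombinant Rango FRET biosensor (EYFP–snurportin 1 IBB–cerulean CFP10) at 0.1 uM premixed with 0.25 uM importin beta in PBS, 1 mM DTT, 0.02% Tween-20, 0.1% BSA. Compound added 5 min; RanGTP-RCC1 (0.6 uM Ran, 2 mM GTP, 0.2 uM RCC1) then triggers release, read at 45 min.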
PKM2 act: PKM2 (human) enzyme activation. P14618. purified PKM2, Kinase-Glo ATP luminescence, activation; response scale: 0% is enzyme alone, no compound. Potency, µM (titrated, usually from 57.5 µM), inactives show at the top dose activation, most hits filed as activators. hit rate 0.34% among 260,000; further: on the % scale 0 is the no-effect control and ±100 the full control effect; nearly all actives have a fitted effect of over 55% in size
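hPK-M2, >95% pure; 0.1 mM ADP / 0.5 mM PEP final; imidazole pH7.2 buffer w/ 7 mM MgCl2, 50 mM KCl; 1 h RT; Kinase-Glo lum. Intermediate enzyme activity for dual inhibitor/activator qHTS.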
PGK inhibitor: T. brucei PGK inhibition. P07378. PGK/GAPDH coupled, Kinase-Glo luminescence, 60 min. Potency, µM (highest dose often 57.5 µM), for the others: at the top dose activity change, negative = inhibition, most hits filed as inhibitors. hit rate 0.043% among 380,000; further: on the % scale 0 is the no-effect control and ±100 the full control effect; nearly all actives have a fitted effect of over 60% in size
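Recombinant glycosomal PGK reaction used 1,3-bisphosphoglycerate generated in-well by GAPDH (100nM final) in 100mM TEA pH 7.6, 5mM MgCl2, 0.01% Tween-20. After 60 minutes at room temperature, ATP was read by Kinase-Glo Plus luminescence end-point.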
ELG1 repair inh: blocks ELG1-dependent DNA repair in HEK293T cells; AID 504467; hit rate 2.3% among 330,000; HEK293T ELG1-luciferase reporter, luminescence, 16 h; DNA damage induced by 5-fluorouridine; Potency, µM (doses to about 46.1 µM), for inactives: top-dose activity change, negative = inhibition, hits mostly inhibitors; further: on the % scale 0 is the no-effect control and ±100 the full control effect; nearly all actives have a fitted effect of over 55% in size
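Cells (2,000 per well) received 5-fluorouridine plus test compound or DMSO and were incubated 16 hr at 37 °C, 5% CO2. Luciferase activity was read by luminescence 30 min after ONE-Glo addition; signal suppression marked inhibition of damage-induced ELG1 function.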
Rango-impB inh: Rango-importin beta binding inhibition | Q14974 | Rango CFP/YFP FRET sensor + importin beta, 45 min | Potency, µM (series often up to 92.2 µM), for the others: top-dose inhibition of complex formation | hit rate 0.031% among 340,000; calls by dose curve;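 further: 0% = DMSO wells and 100% = buffer wells lacking importin beta; nearly all actives have a fitted effect of over 15% in size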
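FRET biosensor Rango (snurportin 1 IBB between N-terminal EYFP and C-terminal Cerulean), 50 nM in PBS/1 mM DTT/0.02% Tween-20/0.1% BSA, preincubated 5 min RT with compound; 0.125 microM importin beta added, 45 min RT, CFP/YFP FRET ratio read.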
Tb PFK block: inhibitors of T. brucei phosphofructokinase | O15648 | T. brucei PFK, ADP-Glo luminescence | Potency, µM (titrated, usually from 57.5 µM), inactives show at the highest dose activity, negative = inhibition, usual class: inhibitors | hit rate 0.17% among 330,000 | AID 485367;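 further: 0% = uninhibited 1x PFK enzyme wells and -100% = no-enzyme wells; nearly all actives have a fitted effect of over 60% in size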
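1.25 nM PFK with 0.5 mM F6P and 0.1 mM ATP in 0.1 M TEA pH 8.0, 5 mM MgCl2, incubated 45 min at room temperature; ADP measured by ADP-Glo luminescence; compounds titrated up to 57 uM.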
ELG1 FLuc counter: luciferase inhibition in cell-free luciferin readout for ELG1 hits; shares compounds with ELG1 repair inh; hit rate 3% among 350; Potency, µM (highest dose often 46.1 µM), inactives show top-dose activity change, negative = inhibition, actives largely listed as inhibitors; cell-free firefly luciferase luminescence counter-screen, ViewLux; AID 624247; further: on the % scale 0 is the no-effect control and ±100 the full control effect
ELG1-Luc inh: inhibits ELG1-dependent DNA repair in HEK293T cells, confirmed; shares compounds with ELG1 repair inh; HEK293T ELG1-luciferase levels, luminescence; cells co-treated with 5-fluorouridine; Potency, µM (highest dose often 46.1 µM), without a hit: top-dose activity change, negative = inhibition, actives largely listed as inhibitors; hit rate 68% among 670; AID 624248; further: on the % scale 0 is the no-effect control and ±100 the full control effect; nearly all actives have a fitted effect of over 55% in size
Target sequence (Q96QE3 whole entry, looked up): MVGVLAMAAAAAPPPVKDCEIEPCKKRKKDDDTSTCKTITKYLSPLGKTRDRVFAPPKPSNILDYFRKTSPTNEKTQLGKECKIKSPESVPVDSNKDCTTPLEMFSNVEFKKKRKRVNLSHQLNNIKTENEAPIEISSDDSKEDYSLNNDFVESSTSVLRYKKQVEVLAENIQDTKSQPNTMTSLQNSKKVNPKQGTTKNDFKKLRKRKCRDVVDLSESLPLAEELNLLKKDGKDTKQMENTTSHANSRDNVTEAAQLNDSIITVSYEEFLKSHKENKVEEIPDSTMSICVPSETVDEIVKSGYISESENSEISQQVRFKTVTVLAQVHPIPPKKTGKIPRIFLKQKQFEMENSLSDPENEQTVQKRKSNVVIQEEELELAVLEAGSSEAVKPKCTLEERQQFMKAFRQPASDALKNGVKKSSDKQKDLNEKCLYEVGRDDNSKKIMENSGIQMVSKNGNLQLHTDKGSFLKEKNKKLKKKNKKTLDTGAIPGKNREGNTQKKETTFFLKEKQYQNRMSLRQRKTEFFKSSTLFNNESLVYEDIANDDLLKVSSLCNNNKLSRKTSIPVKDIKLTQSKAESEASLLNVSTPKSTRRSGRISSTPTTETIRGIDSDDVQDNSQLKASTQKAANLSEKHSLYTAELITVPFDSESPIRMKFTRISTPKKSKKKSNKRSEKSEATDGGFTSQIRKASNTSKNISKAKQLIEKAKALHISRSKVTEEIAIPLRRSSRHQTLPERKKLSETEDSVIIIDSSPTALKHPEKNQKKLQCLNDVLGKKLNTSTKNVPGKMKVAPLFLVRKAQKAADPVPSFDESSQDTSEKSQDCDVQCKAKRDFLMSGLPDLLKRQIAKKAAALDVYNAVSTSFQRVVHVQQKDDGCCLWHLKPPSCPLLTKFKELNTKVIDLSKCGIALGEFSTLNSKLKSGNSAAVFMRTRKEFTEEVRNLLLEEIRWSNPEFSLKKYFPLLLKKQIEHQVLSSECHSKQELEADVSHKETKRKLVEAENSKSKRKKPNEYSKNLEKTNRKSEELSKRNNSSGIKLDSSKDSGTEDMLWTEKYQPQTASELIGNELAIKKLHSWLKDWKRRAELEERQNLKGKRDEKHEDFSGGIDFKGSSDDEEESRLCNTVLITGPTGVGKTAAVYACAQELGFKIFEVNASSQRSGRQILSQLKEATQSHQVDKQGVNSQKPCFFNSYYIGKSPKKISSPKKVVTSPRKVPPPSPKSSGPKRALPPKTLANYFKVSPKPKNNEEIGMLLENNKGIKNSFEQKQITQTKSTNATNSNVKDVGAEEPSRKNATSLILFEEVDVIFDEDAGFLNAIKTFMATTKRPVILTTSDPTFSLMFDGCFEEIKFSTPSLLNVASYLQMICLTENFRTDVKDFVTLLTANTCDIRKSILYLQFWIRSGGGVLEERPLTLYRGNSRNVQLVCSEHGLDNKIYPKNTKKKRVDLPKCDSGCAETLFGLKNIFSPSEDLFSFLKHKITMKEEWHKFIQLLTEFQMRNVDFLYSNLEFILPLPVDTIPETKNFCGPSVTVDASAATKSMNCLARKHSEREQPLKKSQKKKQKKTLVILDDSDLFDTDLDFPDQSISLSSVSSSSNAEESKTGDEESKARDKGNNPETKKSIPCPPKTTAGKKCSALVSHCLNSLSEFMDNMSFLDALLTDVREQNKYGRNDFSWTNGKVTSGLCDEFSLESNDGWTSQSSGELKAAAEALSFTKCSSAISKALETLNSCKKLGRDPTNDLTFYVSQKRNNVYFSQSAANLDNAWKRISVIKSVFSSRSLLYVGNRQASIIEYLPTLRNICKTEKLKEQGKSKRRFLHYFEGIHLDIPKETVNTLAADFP
ELG1 MMS Luc: confirmation of human ELG1 repair inhibitors, MMS stimulated; HEK293T luciferase-tagged ELG1 level, MMS stimulated; Potency, µM (highest dose often 46.1 µM), without a hit: at the highest dose activity change, negative = inhibition, actives largely listed as inhibitors; hit rate 53% among 670; AID 624249; shares compounds with ELG1 repair inh; further: on the % scale 0 is the no-effect control and ±100 the full control effect; nearly all actives have a fitted effect of over 60% in size
ELG1 5-FU: confirmation of ELG1 repair inhibitors: viability with 5FU. shares compounds with ELG1 repair inh. cell viability with 5-FU, ELG1-dependent repair. Potency, µM (series often up to 46.1 µM), for inactives: at the top dose activity change, negative = viability loss, most hits filed as cytotoxic. 670 tested, under 10 active. AID 624250;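 further: ELG1-luc HEK293T cells cotreated with 5-fluorouridine at 10 µM final; viability measured 16 h after compound addition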
ELG1 MMS cell: confirmation of ELG1 repair inhibitors: viability with MMS | shares compounds with ELG1 repair inh | AID 624251 | hit rate 33% among 670 | Potency, µM (titrated, usually from 46.1 µM), without a hit: top-dose activity change, negative = viability loss, hits mostly cytotoxic | Cell viability with MMS, ELG1-dependent DNA repair;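 further: ELG1-luc HEK293T cells co-treated with 10 µM MMS; viability read 16 h after compound addition; on the % scale 0 is the no-effect control and ±100 the full control effect; nearly all actives have a fitted effect of over 60% in size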
ELG1 unstim viab: unstimulated viability counter-screen for ELG1 repair hits; shares compounds with ELG1 repair inh; cell viability counter-screen, unstimulated, luminescence; Potency, µM (doses to about 45.9 µM), for the others: at the highest dose activity change, negative = loss of viability, usual class: cytotoxic; hit rate 8% among 900; AID 624252;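 further: compound exposure lasted 16 hours before reading; on the % scale 0 is the no-effect control and ±100 the full control effect; nearly all actives have a fitted effect of over 55% in size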
FLuc biochem: firefly luciferase inhibition counter-screen. AID 624253. shares compounds with ELG1 repair inh. Potency, µM (doses to about 57.5 µM), for the others: at the highest dose activity, negative = inhibition, actives largely listed as inhibitors. hit rate 10% among 350. purified firefly luciferase, luminescence counter-screen; further: on the % scale 0 is the no-effect control and ±100 the full control effect
* marks the source's active call; other numbers are inactive results; i = inactive; ? = inconclusive; . = no result shown; [ ] = dose if it differs, or a comment. Unless noted, the call rests on the fitted dose curve; in most records, active means well fitted curve in the direction sought with a large enough effect; inconclusive means small, poorly fitted or top-dose-only effect, or another doubt; inactive means no such curve, though single readings can be large; an effect the other way counts as inactive or inconclusive. Potency means the concentration at half of the fitted maximal effect.

SMILES	Rango release inh	PKM2 act	PGK inhibitor	ELG1 repair inh	Rango-impB inh	Tb PFK block	ELG1-Luc inh	ELG1 MMS Luc	ELG1 5-FU	ELG1 MMS cell	ELG1 unstim viab	others
CCC(=O)N1CCc2cc(S(=O)(=O)CCC(=O)N3CCN(c4ccc(F)cc4)CC3)ccc21	-2%	6%[0.46 µM]	-5%	?	-1%	-5%	.	.	.	.	.
O=C1CCc2cc(NS(=O)(=O)c3ccccc3)cc3c2N1CCC3	5%	.	2%	?	-1%	0%	.	.	.	.	6%	ELG1 FLuc counter=14%;FLuc biochem=0%
O=C(CN1CCN(Cc2ccccc2)CC1)Nc1ccc([N+](=O)[O-])cc1C(=O)Nc1ccccc1F	-9%	-12%	-6%	?	0%	0%	.	.	.	.	.
CC(=O)Nc1ccc(SCC(=O)c2cc(C)n(Cc3cccs3)c2C)cc1	-2%	4%	-10%	?	1%	-3%	.	.	.	.	?	ELG1 FLuc counter=?;FLuc biochem=13µM*
COc1ccc(-c2cn3nc(N4CCCC(C(=O)NCc5ccccc5OC)C4)sc3n2)cc1 (stereo not drawn)	.	.	5%	.	.	.	.	.	.	.	.
COc1ccc(CC(=O)N2CCc3cc(OC)c(OC)cc3C2C)c(OC)c1 (stereo not drawn)	0%	.	i	-13%	-5%	-1%	.	.	.	.	.
CCOc1ccccc1CNC(=O)C1CCCN(c2ncnc3onc(-c4ccc(F)cc4)c23)C1 (stereo not drawn)	.	.	11%	.	.	.	.	.	.	.	.
CCOc1cc(NC(=S)Nc2ccccc2)c(OCC)cc1NC(=O)c1ccc(OC)cc1	-4%	-3%	-10%	?	1%	0%	.	.	.	.	.
CCOC(=O)c1cc(-c2ccc([N+](=O)[O-])cc2)nc2c1c(=O)[nH]c(=O)n2Cc1ccccc1	2%	.	-8%	26%	-1%	-3%	.	.	.	.	-19%	ELG1 FLuc counter=61%;FLuc biochem=-8%
Cn1c2ccccc2c(=O)c2cc(NCCCN3CCOCC3)ccc21	?	.	-1%	?	?	9%	.	.	.	.	-4%
CCOCCn1ccc2c(OCC(=O)Nc3cc(OC)ccc3OC)cccc2c1=O	-5%	.	-7%	4.1µM*	0%	11%	11µM*	16µM*	?	?	?
CCCc1nc(SCC(=O)Nc2nnc(CC)s2)c2c(=O)n(C)c(=O)n(C)c2n1	0%	1%	-5%	?	0%	0%	.	.	.	.	.
CC(C)c1nc2sc3c(NCc4ccco4)ncnc3c2c2c1COC(C)(C)C2	-12%	1%	-3%	?	-7%	-1%	11µM*	13%	?	-2%	?	ELG1 FLuc counter=21%;FLuc biochem=-3%
O=C(NCc1ccco1)C(c1ccncc1)N(C(=O)Cc1cccs1)c1ccccc1 (stereo not drawn)	10%	-6%	i	4%	-1%	-1%	.	.	.	.	.
COc1ccccc1CCNC(=O)C(=O)NCC1CCCN1S(=O)(=O)c1ccccc1 (stereo not drawn)	1%	.	i	4.1µM*	0%	-2%	14µM*	16µM*	-3%	?	22µM*
COc1cccc(/C=C/c2cnc3ccccc3n2)c1OC	.	.	.	.	.	.	.	.	.	.	-16%	ELG1 FLuc counter=-23%;FLuc biochem=0.33µM*
O=C(C1CCCC1)N1CCC(CC2CC(c3cccc(Br)c3)=NO2)(C(=O)NCC2CCCCC2)CC1 (stereo not drawn)	-7%	3%	-12%	4.1µM*	?	-1%	16µM*	?	2%	-19%	?
COc1ccc(-c2cn(Cc3ccc(C(=O)c4ccccc4)cc3)nn2)cc1	-12%	4%	-6%	?	-2%	7%	.	.	.	.	?
O=C(NCc1ccccc1Br)c1ccc2c(c1)OCCO2	7%	3%	-7%	23%	-3%	0%	.	.	.	.	.
COc1ccc2sc3c(=O)[nH]c4ccccc4c3c2c1	10%	-11%	0%	0.82µM*	0%	2%	2µM*	1.6µM*	8%	9%	4%	ELG1 FLuc counter=-6%;FLuc biochem=1%
COc1ccc(/C=C2\Oc3ccccc3C2=O)cc1	5%	.	-17%	?	0%	-3%	.	.	.	.	-11%
CCc1ccc2ncc3c(-c4ccccc4)nn(-c4ccccc4)c3c2c1	.	.	-4%	.	.	.	.	.	.	.	.
CCOC(=O)c1c(NC(=O)c2ccc(S(=O)(=O)N3CCC(C)CC3)cc2)sc2c1CCN(CC)C2	.	.	i	.	.	.	.	.	.	.	.
CN(C)c1ccc(/C=C2\CCc3ccccc32)cc1	.	.	.	.	.	.	.	.	.	.	-6%
CCOc1ccc(C(C(=O)NCC2CCCO2)N(C(=O)c2snc(C(N)=O)c2N)c2ccc3c(c2)OCCO3)cc1 (stereo not drawn)	2%	9%	-10%	3.3µM*	-4%	6%	1.3µM*	29%	?	5%	-5%
